# Measured values published in the supplement of paper PMC8253809.
# “And” between values parts separate entries of the source, which are not always exact repeats. Equal entries are not always repeated.
# What was measured:
# Assay in all cases: growth inhibition (% activity, log2 RLU normalised to DMSO / staurosporine); higher = more growth inhibition
# Conditions in all cases: 33 µM
# [1] = test system: DIPGX29 (H3.3 K27M diffuse intrinsic pontine glioma line)
# In short: (§1)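 In triplicate, pHGG cell lines and H9-derived neural stem cells were treated for 7 days at 37 °C, 5% CO2 with approved drugs at a single final concentration of about 33 μM, added by pin tool. CellTiter-Glo luminescence, after log2 transformation, was normalised on each plate to % activity between solvent and positive control wells. Growth inhibition is reported as the median across replicates.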
# [2] = test system: DIPGX37 (H3.3 K27M diffuse intrinsic pontine glioma line)
# In short: as §1
# [3] = test system: DIPGX7 (H3.3 K27M diffuse intrinsic pontine glioma line)
# In short: as §1
# [4] = test system: DIPGX9 (diffuse intrinsic pontine glioma line)
# In short: as §1
# [5] = test system: HGGX39 (paediatric high-grade glioma line)
# In short: as §1
# [6] = test system: HGGX6 (H3.3 G34R paediatric high-grade glioma line)
# In short: as §1
# [7] = test system: HNSC
# In short: as §1
# [8] = test system: SUDIPGIV (diffuse intrinsic pontine glioma line)
# In short: as §1
# [9] = test system: SUDIPGVI (diffuse intrinsic pontine glioma line)
# In short: as §1
# [10] = test system: SUDIPGXIII (diffuse intrinsic pontine glioma line)
# In short: as §1
SMILES,growth inhibition [1],growth inhibition [2],growth inhibition [3],growth inhibition [4],growth inhibition [5],growth inhibition [6],growth inhibition [7],growth inhibition [8],growth inhibition [9],growth inhibition [10]
CCN(CC)CCOc1ccc(C(=C(Cl)c2ccccc2)c2ccccc2)cc1,26.6%,11.7%,45.2%,12.3%,36.3%,28%,63.5%,32.8%,1.14%,0.221%
COc1ccc(/C=C/C(=O)Nc2ccccc2C(=O)O)cc1OC,-0.16%,2.16%,1.32%,-0.609%,-0.29%,-0.75%,3.65%,0.158%,-5.28%,-1.02%
CN1C2CCCC1CC(NC(=O)c1nn(C)c3ccccc13)C2 (stereo not given),1.3%,-1.75%,0.448%,1.03%,1.66%,1.21%,1.6%,0.0415%,1.95%,0.965%
C[C@]12CC[C@H](O)CC1=CC[C@@H]1[C@@H]2CC[C@]2(C)C(c3cccnc3)=CC[C@@H]12,-2.51%,-0.544%,0.888%,2.81%,3.94%,-0.894%,-6.23%,0.327%,-2.29%,-1.17%
CC(=O)O[C@H]1C(=O)[C@@]2(C)[C@H]([C@H](OC(=O)c3ccccc3)[C@]3(O)C[C@H](OC(=O)[C@H](O)[C@@H](NC(=O)c4ccccc4)c4ccccc4)C(C)=C1C3(C)C)[C@]1(OC(C)=O)CO[C@@H]1C[C@@H]2O,9.71%,8.37%,6.36%,22%,32.7%,16.2%,60.4%,25.9%,6.74%,6%
C[C@H]1O[C@H](O[C@H]2[C@H](O)[C@@H](O)[C@@H](O[C@H]3[C@H](O)[C@@H](O)C(O)O[C@@H]3CO)O[C@@H]2CO)[C@H](O)[C@@H](O)[C@@H]1N[C@H]1C=C(CO)[C@@H](O)[C@H](O)[C@H]1O (stereo not given in full),-1.13%,-1.58%,-0.631%,-1.81%,-1.75%,-0.366%,-2.81%,-2.71%,-0.59%,-0.463%
CC(=O)Nc1ncc([N+](=O)[O-])s1,-0.525%,-1.35%,-1.25%,-0.952%,1.46%,1.88%,-5.25%,-1.68%,-0.127%,11.8%
CN(CCOc1ccc(CC2SC(=O)NC2=O)cc1)c1ccccn1 (stereo not given),0.694% and -0.307% and -1.83%,3.97% and -0.209% and -2.53%,1.8% and -0.988% and -1.81%,2.03% and 1.11% and 0.786%,1.62% and 0.821% and 0.11%,1.66% and 0.11% and -0.818%,-0.719% and -0.633% and -2.63%,4.42% and -0.944% and -1.21%,1.7% and -0.11% and -0.397%,-15.6% and -1.12%
O=C1c2cccc3c2[C@H](CCC3)CN1[C@@H]1CN2CCC1CC2,1.6%,0.267%,-0.559%,0.719%,1.18%,1.03%,-3.52%,-0.551%,0.132%,0.79%
Clc1ccc(COC(Cn2ccnc2)c2ccc(Cl)cc2Cl)c(Cl)c1 (stereo not given),3.52% and 3.73%,2.39% and 1.02%,2.11% and 1.8%,4.24% and 1.75%,8.09% and 4.5%,8.84% and 5.54%,8.12% and 18.4%,11.2% and 18.5%,2.08% and 0.276%,8.9% and 4.15%
CCCC(C(=O)OCCN(CC)CC)(c1ccccc1)c1ccccc1,3.18%,1.54%,2.35%,0.685%,0.885%,3.92%,4.69%,1.52%,1.12%,2.55%
COC(c1ccccc1)(c1ccccc1)[C@H](Oc1nc(C)cc(C)n1)C(=O)O,1.89%,2.75%,1.17%,0.496%,2.43%,1.67%,1.25%,-2.2%,2.3%,-15.1%
Cc1ccc(C)c(OCCCC(C)(C)C(=O)O)c1,-0.441%,-0.0995%,0.0111%,0.88%,0.357%,-0.472%,-1.45%,-0.859%,0.864%,0.0955%
CC(C)(C)c1ccc(C(O)CCCN2CCC(C(O)(c3ccccc3)c3ccccc3)CC2)cc1 (stereo not given),-0.594%,-0.074%,0.488%,0.591%,2.84%,1.58%,0.144%,-0.418%,-2.2%,-0.826%
CN(C)CCCN1c2ccccc2CCc2ccc(Cl)cc21,0.798%,0.768%,0.947%,2.88%,7.81%,0.658%,8.46%,7.66%,3.07%,3.28%
O=C(O)c1cn(-c2ccc(F)cc2)c2cc(N3CCNCC3)c(F)cc2c1=O,1.77%,0.654%,2.46%,2.37%,4.02%,3.31%,1.3%,4.25%,3.85%,0.944%
CNC1CCCN(c2c(F)cc3c(=O)c(C(=O)O)cn(C4CC4)c3c2OC)C1 (stereo not given),-0.899%,0.515%,-0.411%,1.06%,0.742%,1.27%,-1.65%,-0.11%,-0.677%,0.279%
Clc1ccc2c(c1)CCc1cccnc1C2=C1CCNCC1,-4.02%,-0.355%,-2.28%,-0.408%,0.308%,-1.66%,0.109%,-0.876%,-0.303%,0.814%
CN(C)CCCN1c2ccccc2Sc2ccc(Cl)cc21,-1.92%,-1.4%,0.129%,-1.08%,0.279%,-2.17%,24.1%,-0.706%,-5.1%,2.77%

SMILES,growth inhibition [1],growth inhibition [2],growth inhibition [3],growth inhibition [4],growth inhibition [5],growth inhibition [6],growth inhibition [7],growth inhibition [8],growth inhibition [9],growth inhibition [10]
C[C@]12C=CC(=O)N[C@@H]1CC[C@@H]1[C@@H]2CC[C@]2(C)[C@@H](C(=O)Nc3cc(C(F)(F)F)ccc3C(F)(F)F)CC[C@@H]12,-0.354%,-0.558%,-0.437%,0.309%,0.618%,1.03%,-1.51%,-0.237%,-0.00919%,-0.463%
Fc1ccc(C(c2ccc(F)cc2)N2CCN(C/C=C/c3ccccc3)CC2)cc1,4.97%,2.42%,6.22%,3.95%,9.77%,2.44%,14.4%,15.8%,5.18%,8.8%
Nc1nccs1,-0.162%,1.62%,-0.134%,1.18%,-0.0642%,-1.25%,5.02%,0.246%,1.08%,0.0518%
COc1cc2nc(N(C)CCCNC(=O)C3CCCO3)nc(N)c2cc1OC (stereo not given),0.0156%,1.16%,-0.0243%,0.217%,-0.734%,1.08%,-0.343%,-0.994%,1.28%,1.78%
CC1CCc2cc(F)cc3c(=O)c(C(=O)O)cn1c23 (stereo not given),-0.61%,1.22%,0.338%,-0.551%,1.41%,2.29%,0.388%,-1.52%,0.839%,-18.7%
CCc1cc(C(N)=S)ccn1,-2.89%,-1.22%,-0.907%,-2.73%,-1.46%,-1.03%,-5.37%,-0.99%,-3.57%,-0.39%
Cc1onc(-c2c(Cl)cccc2Cl)c1C(=O)N[C@@H]1C(=O)N2[C@@H]1SC(C)(C)[C@@H]2C(=O)O,1.78%,1.6%,0.879%,0.739%,2.25%,1.63%,-0.363%,1.41%,2.27%,-0.796%
O=c1[nH]c(=O)n([C@H]2C[C@H](O)[C@@H](CO)O2)cc1C(F)(F)F,-1.08%,0.535%,-1.11%,5.19%,8.23%,-0.706%,57.7%,13.1%,-3.24%,2.3%
CC(=O)[C@H]1CC[C@H]2[C@@H]3CC=C4C[C@@H](O)CC[C@]4(C)[C@H]3CC[C@]12C,-0.784%,-0.0978%,-1.68%,-0.764%,-1.75%,-0.479%,-2.77%,-1.85%,-0.676%,0.295%
CCN(CC)CCNC(=O)c1c(C)[nH]c(/C=C2\C(=O)Nc3ccc(F)cc32)c1C,25.8%,6.19%,11.1%,7.94%,7.9%,20.3%,71.3%,-3.41%,3.36%,-4.08%
CN(N=O)C(=O)N[C@H]1C(O)O[C@H](CO)[C@@H](O)[C@@H]1O (mixture of isomers),0.875%,2.37%,2.05%,1.8%,0.924%,2.69%,2.82%,1.45%,2.34%,0.628%
COc1c2ccoc2cc2oc(=O)ccc12,0.175%,-0.379%,0.232%,1.51%,1.71%,2.12%,-1.02%,0.44%,0.394%,-0.028%
CC1=C(C(=O)OC(C)C)C(c2cccc([N+](=O)[O-])c2)C(C(=O)OC2CN(C(c3ccccc3)c3ccccc3)C2)=C(N)N1 (stereo not given),9.28%,5.94%,22.2%,3.53%,13.3%,15.6%,58%,14.3%,27.2%,11.7%
Cc1cccc(Nc2ccccc2C(=O)O)c1C,-4%,-1.52%,3.05%,-3.62%,-3.34%,-4.45%,9.87%,-8.08%,-6.14%,-0.652%
CC[C@]1(O)C[C@@H]2CN(CCc3c([nH]c4ccccc34)[C@@](C(=O)OC)(c3cc4c(cc3OC)N(C)[C@H]3[C@@](O)(C(=O)OC)[C@H](OC(C)=O)[C@]5(CC)C=CCN6CC[C@]43[C@@H]65)C2)C1,13%,14%,13.2%,22%,17.1%,11.5%,55.5%,32%,16.1%,18.3%
O=C(NC(Cc1cc(=O)[nH]c2ccccc12)C(=O)O)c1ccc(Cl)cc1 (stereo not given),0.575%,0.0807%,-1.26%,0.987%,0.192%,0.202%,-1.11%,-0.753%,0.645%,0.24%
O=C(O)C(=O)O.[NH-]C1CCCCC1[NH-].[Pt+2] (stereo not given),-0.101%,2.05%,-0.541%,7.2%,-0.76%,1.66%,1.98%,-1.88%,0.474%,1.07%
Nc1nc(CC(=O)Nc2ccc(CCNC[C@H](O)c3ccccc3)cc2)cs1,0.527%,0.899%,-0.176%,0.63%,1.04%,-0.0848%,-1.35%,-0.627%,0.0605%,0.226%
COC(=O)C1=C(C)NC(C)=C(C(=O)OC(C)C)C1c1cccc2nonc12 (stereo not given),-2.46%,-3.83%,1.18%,-3.89%,-6.2%,-4.5%,-4.73%,-4.11%,-12.6%,3.66%
